MPTP inh: inhibitors of mitochondrial permeability transition pore | inhibition, % at 10 µM | actives 1.4% (n = 360,000) | isolated mouse mitochondria, Ca2+ swelling absorbance, 30 min | AID 602449;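 active = inhibition of 50% or more, scaled per plate between neutral and stimulator controls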
TIM10 inh: inhibits growth of TIM10 yeast strain. S. cerevisiae TIM10 strain growth, BacTiter-Glo luminescence, 24 h. inhibition, % at 10 µM. actives 1.4% (n = 330,000). AID 463195;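 active = inhibition of 40% or more at the single tested concentration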;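 note: wild-type TIM10 isogenic control strain grown at permissive 25 °C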
Mdm2-MdmX inh: disrupts the human Mdm2-MdmX interaction; actives 3% (n = 330,000); AID 485346; SaOS-2 split-luciferase Mdm2/MdmX complementation, luminescence; inhibition, % at 8 µM; O15151+Q00987;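 active = inhibition of at least 50% at 8 µM in the primary screen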
Target sequence (O15151 whole entry, looked up): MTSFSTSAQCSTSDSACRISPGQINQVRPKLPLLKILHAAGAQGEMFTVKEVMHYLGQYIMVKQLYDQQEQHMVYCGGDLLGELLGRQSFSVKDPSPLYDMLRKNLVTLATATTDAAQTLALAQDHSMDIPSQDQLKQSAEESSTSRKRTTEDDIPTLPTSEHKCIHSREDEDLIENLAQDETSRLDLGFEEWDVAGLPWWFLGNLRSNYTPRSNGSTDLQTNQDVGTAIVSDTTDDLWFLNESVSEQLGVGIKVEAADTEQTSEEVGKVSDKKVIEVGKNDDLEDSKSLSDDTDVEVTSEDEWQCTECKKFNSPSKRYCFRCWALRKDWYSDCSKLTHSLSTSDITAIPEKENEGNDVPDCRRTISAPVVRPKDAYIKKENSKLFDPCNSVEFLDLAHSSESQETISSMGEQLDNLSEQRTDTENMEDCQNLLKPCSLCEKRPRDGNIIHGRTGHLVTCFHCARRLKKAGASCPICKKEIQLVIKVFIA
Target sequence (Q00987 whole entry, looked up): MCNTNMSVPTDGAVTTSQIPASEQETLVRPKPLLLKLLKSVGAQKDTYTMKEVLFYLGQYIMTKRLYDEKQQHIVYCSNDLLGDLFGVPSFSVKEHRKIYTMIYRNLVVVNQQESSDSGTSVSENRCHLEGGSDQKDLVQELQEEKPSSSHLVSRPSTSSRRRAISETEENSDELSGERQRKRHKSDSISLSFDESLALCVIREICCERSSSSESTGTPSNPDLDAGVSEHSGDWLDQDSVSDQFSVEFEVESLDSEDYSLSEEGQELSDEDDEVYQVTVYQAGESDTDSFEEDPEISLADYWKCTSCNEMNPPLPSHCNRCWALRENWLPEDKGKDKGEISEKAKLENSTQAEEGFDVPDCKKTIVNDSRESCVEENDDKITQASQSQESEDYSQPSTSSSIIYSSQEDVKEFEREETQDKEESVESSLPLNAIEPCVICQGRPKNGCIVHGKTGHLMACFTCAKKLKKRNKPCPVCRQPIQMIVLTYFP
tim23-1 inh: inhibits growth of tim23-1 mutant yeast; S. cerevisiae tim23-1 growth, BacTiter-Glo luminescence, 24 h; inhibition, % at 20 µM; actives 1.3% (n = 330,000); AID 463212;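 active = growth inhibition of the mutant yeast at or above 50%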;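 note: temperature-sensitive mutant grown at 25 °C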
tim10-1 inh: growth inhibitors of tim10-1 mutant yeast; S. cerevisiae tim10-1 ts strain growth, BacTiter-Glo, 24 h; inhibition, % at 20 µM; actives 2.2% (n = 330,000); AID 463190;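 active = inhibition of at least 40%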;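 note: mutant grown at 25 °C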
tim10-1 conf: confirmation of tim10-1 mutant yeast growth inhibitors. shares compounds with tim10-1 inh. S. cerevisiae tim10-1 ts strain growth, BacTiter-Glo, 24 h. inhibition, % at 20 µM. actives 56% (n = 7,400). AID 463213;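 active = inhibition of yeast growth at or above a set limit in either of two repeat tests at 20 µM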;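 note: tim10-1 mutant grown at permissive 25 °C to find synthetic lethal compounds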
Numbers stand for hits; n = inactive; x = not tested or not shown. Most compounds without a hit are left out; they make up all but 6.3% or so of the library.

SMILES	MPTP inh	TIM10 inh	Mdm2-MdmX inh	tim23-1 inh	tim10-1 inh	tim10-1 conf
CCn1c(CSc2nc3ccccc3s2)n[nH]c1=S	n	n	n	n	41.6	31.7
CC(C)(C)c1ccc(C(=O)NNC(=S)NC(=O)c2cccnc2)cc1	n	n	n	n	n	x
Cc1cc(C)c(C#N)c(SCC(=O)c2cccs2)n1	n	n	n	n	43.7	n
COc1cc(/C=C/c2nnc3c4ccccc4ncn23)cc(OC)c1OC	n	n	n	n	43.9	n
OC[C@@H]1CN(Cc2ccc(-c3ccccc3)cc2)C[C@H](n2cnc3c(NCc4ccc(F)cc4)ncnc32)O1	n	x	x	x	x	x
NNC(=O)c1cc2ccccc2[nH]1	n	n	n	n	n	x
O=C(Cc1ccccc1)N/N=C/c1ccc2cccc(O)c2n1	n	n	n	n	46.9	34.5
Cc1cccc(Cc2c(C)nc3c(C(=O)N4CCN(Cc5ccc6c(c5)OCO6)CC4)cnn3c2C)c1	n	n	n	n	42	n
COc1ccc2sc(N(CCCN(C)C)C(=O)c3nc4ccccc4s3)nc2c1	n	n	n	n	n	x
CCOC(=O)c1c(N)sc2c(NC(C)=O)cccc12	n	n	n	n	n	x
CC1C(=O)C(C)C(c2ccc(Br)cc2)NC1c1ccc(Br)cc1 (stereo unspecified)	n	n	n	n	48.2	n
C=CCn1c(SCC(=O)Nc2sccc2C(N)=O)nc2ccc(Cl)cc2c1=O	n	n	n	n	n	x
COc1ccc(OC)c(C(=O)c2coc3ccc(O)c(CN(C)C)c23)c1	n	n	n	n	n	x
O=C(NC(=S)N1CC=CCC1)c1ccccc1	n	x	x	x	x	x
COc1ccc(S(=O)(=O)NC(=O)C2(C)CCN2C(=O)Cc2cc(F)ccc2F)cc1 (stereo unspecified)	n	x	x	x	x	x
CC(=C\c1ccco1)/C=C(\C#N)C(=O)NCCc1c[nH]c2ccccc12	n	n	n	n	43.2	42.3
CC12C(=O)N(c3cccc(OC(=O)c4ccco4)c3)C(=O)C1C1c3ccccc3C2c2ccccc21 (stereo unspecified)	n	n	n	n	42.3	n
Cc1nc2c(OCc3ccc(C#N)cc3)cccn2c1N(C)C(=O)CCC1CCCC1	n	x	x	x	x	x
CCNc1oc(COc2cccc(C)c2)nc1C#N	n	n	n	n	n	x
COc1ccc(OC)c(NC(=O)Nc2ccc3c(c2)OCO3)c1	n	n	n	n	40.0	n
C=C1CCN([C@H](C(=O)OCc2cccc(C)c2)C(C)C)S(=O)(=O)c2ccccc21	n	n	n	n	44.2	n
N#C/C(=C\c1ccc(-c2nc3ccccc3s2)o1)C(N)=O	n	n	n	n	40	n
Cc1cc(-c2nnc(SCC(=O)Nc3ccc(C(F)(F)F)cc3)n2C)no1	n	n	n	n	n	x
COc1cc2c3c(c1)/C(=C1/SC(NC(C)=O)=NC1=O)C(=O)N3C(C)(C)C=C2C	n	n	n	n	62.5	56.2
O=C(/C=C/c1cccc(Oc2ccccc2)c1)N1CCOCC1	n	n	n	n	43	n
SMILES	MPTP inh	TIM10 inh	Mdm2-MdmX inh	tim23-1 inh	tim10-1 inh	tim10-1 conf
CCOC(=O)C1CN(C(=O)OCC)CC1=NNC(N)=O (stereo unspecified)	n	x	x	x	x	x
COc1ccc(/C=N/n2c(=S)n(C)c3ccccc32)cc1OC	n	n	n	n	42.6	30.4
COc1cc(Cl)c(C)cc1NC(=O)c1cccc(OC)c1OC	n	n	n	n	40.5	n
O=C(NCc1ccccc1)C1c2ccccc2OCC(=O)N1Cc1ccco1 (stereo unspecified)	n	x	x	x	x	x
Nc1ccc2oc(-c3cccc(Br)c3)nc2c1	n	n	n	n	60	50
COc1cccc(CNC(=O)[C@@H]2CCCN2C(=O)[C@H]2CCCCN2C(=O)c2cccs2)c1	n	x	x	x	x	x
C[C@@H]1CN([C@@H](C)CO)C(=O)CCCn2cc(nn2)CO[C@H]1CN(C)S(=O)(=O)c1ccc(C#N)cc1	n	x	x	x	x	x
Cc1c(C)n(Cc2ccccc2)c2ccc(C(=O)OCCN(C)C)cc12	n	n	n	n	41.4	42.9
CCc1cc2c3c(c(=O)oc2cc1O)CCCC3	n	n	n	n	40.6	n
Cc1cccc(C)c1OCC(O)Cn1c2ccccc2c2ccccc21 (stereo unspecified)	n	n	n	n	45.1	n
CC(C)(C)Cc1c(-c2cccc(Cl)c2)nc2ccc(Br)cn12	n	x	x	x	x	x
BrC(=C\c1ccccc1)/C=N/Nc1nc2ccccc2[nH]1	n	n	n	n	54.3	32.4
CC1CCN(S(=O)(=O)c2cccc(C(=O)Nc3nccs3)c2)CC1	n	n	n	n	47.7	34.6
NC1=NC(=Nc2cccc(S(N)(=O)=O)c2)c2ccccc21	n	n	n	n	n	x
O=C(Cn1c(O)c(/C=C2\C=Nc3ccc(Br)cc32)sc1=O)N1CCCC1	n	n	n	n	51.6	n
CCCCCCCCOC(=O)c1c(CSC(=N)N)n(C)c2cc(Br)c(OC(C)=O)cc12	n	n	n	n	45.6	n
CC(=O)N1CC2(CC(c3ccc(Cl)cc3Cl)=NO2)CN1c1cccc(Cl)c1 (stereo unspecified)	n	x	x	x	x	x
Cc1ccccc1NC(=O)c1cc2ccccn2n1	n	n	n	n	n	x
Cc1cc(=O)[nH]c(N2CCOCC2)n1	n	n	n	n	n	x
Cc1cccc(N2CCN(S(=O)(=O)c3ccc4c(c3)OCCO4)CC2)c1C	n	n	n	n	46	32
COc1cc(-c2nnc(COC(=O)c3ccc([N+](=O)[O-])o3)o2)cc(OC)c1OC	n	x	x	x	x	x
COC(=O)c1ccc(CSC2=NC[C@@H]3[C@@H]4C(=O)N(Cc5ccccc5)C(=O)[C@@H]4[C@](C)(C(=O)OC)N23)cc1	n	n	n	n	n	x
CC(=O)N1CCOc2ccc(S(=O)(=O)N3CCN(c4cc(C)ccc4C)CC3)cc21	n	n	n	n	43	34
COc1ccccc1-c1nc(C(=O)NCC2CCCO2)cc2c1[nH]c1ccccc12 (stereo unspecified)	n	n	n	n	42.9	n
C=Cc1ccc(Cn2c(C)c(C(=O)NCc3ccc(C#N)cc3)sc2=O)cc1	n	x	x	x	x	x
Cc1ccc(C(=O)O/N=C(\c2ccccc2)c2ccncc2)cc1	n	n	n	n	n	x
CCc1nc2ccc(C(=O)NCCc3c[nH]c4ccccc34)cn2c1N(C)CCCc1ccccc1	n	x	x	x	x	x
CC(=N\Nc1ccc(Cl)cc1)/C(=N/O)C(=O)Nc1ccccc1	n	n	n	n	n	x
N#Cc1ccc(NC(=O)COC(=O)c2cccc(S(=O)(=O)N3CCCC3)c2)cc1	n	x	x	x	x	x

High-throughput results deposited in PubChem by Sanford-Burnham Center for Chemical Genomics.
